# According to PubChem BioAssay (Tox21):
# Results filed as inconclusive are left out. Entries that show only a call come without a potency. Values without a mark were called inactive. Active and inactive are the calls of the source. Calls come from the whole dose curve; as a rule, active = well fitted cell-killing curve with a large enough effect in the repeat runs; inconclusive = weak or mixed curves, or effect the other way; inactive = flat fitted curve, though single readings scatter.
# Experiments:
# [1] = cAMP Responsive Elements (CRE) small molecule antagonists, cell-based qHTS assay: qHTS cell viability counter screen (AID 2060913); note: nearly all actives have a fitted effect of over 40% in size
# Outline: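 CRE-bla HEK293T cells (2,000/well, 18 h) given compound plus NKH477 0.25 uM final for 3 h at 37C; viability counter-screen by CellTiter-Glo luminescence in same wells after 30 min.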
# [2] = cAMP Responsive Elements (CRE) small molecule agonists, cell-based qHTS assay: qHTS cell viability counter screen (AID 2060914);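 note: viability read after 3 h of compound exposure; nearly all actives have a fitted effect of over 50% in size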
# Outline: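 HEK 293T CRE-bla; DMEM + 10% dialyzed FBS, 25 mM HEPES; 18 h pre-incubation; compound 3 h, 37 °C/5% CO2; CellTiter-Glo added after reporter read; luminescence after 30 min RT.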
# Potency is the fitted concentration of half-maximal effect.
SMILES,Potency [1],Potency [2]
CCC1(CCC(C)C)C(=O)NC(=O)NC1=O,inactive,inactive
CC(=O)Nc1ccc2c(c1)Cc1ccccc1-2,inactive,inactive
COC(=O)C(C)N(C(=O)Cc1ccccc1)c1c(C)cccc1C (centres undefined),inactive,inactive
CNC(=O)Oc1ccccc1C(C)C,inactive,inactive
CCCCC(CC)COC(=O)OOC(C)(C)C (centres undefined),inactive,inactive
COP(=S)(OC)SCN1C(=O)c2ccccc2C1=O,inactive,inactive
CCOC(=O)C(C)OC(=O)c1cc(Oc2ccc(C(F)(F)F)cc2Cl)ccc1[N+](=O)[O-] (centres undefined),inactive,inactive
CN(C)c1nc(=O)n(C2CCCCC2)c(=O)n1C,inactive,inactive
C(CCOCC1CO1)COCC1CO1 (centres undefined),inactive,inactive
COP(=O)(NC(C)=O)SC (centres undefined),inactive,inactive
CC[C@@H](CO)NC(=O)[C@@H]1C=C2c3cccc4[nH]cc(c34)C[C@H]2N(C)C1,inactive,inactive
C=C(C)C(=O)[O][Sn]([CH2]CCC)([CH2]CCC)[CH2]CCC,7.7 µM (active),4.86 µM (active)
C#CC(C)(C)NC(=O)c1cc(Cl)cc(Cl)c1,inactive,inactive
ClC1=C(Cl)C2(Cl)C3C(Cl)C(Cl)CC3C1(Cl)C2(Cl)Cl (centres undefined),60.9 µM (active),54.5 µM (active)
O=C(NC(=O)c1c(F)cccc1F)Nc1cc(Cl)c(Oc2ncc(C(F)(F)F)cc2Cl)c(Cl)c1,inactive,inactive
O=C1CCCN1,inactive,inactive
c1ccc(N2CCNCC2)cc1,inactive,inactive
Cn1[nH]nnc1=S,inactive,inactive
Clc1cccc(N2CCNCC2)c1,inactive,inactive
COC(=O)N(C(=O)N1CO[C@@]2(C(=O)OC)Cc3cc(Cl)ccc3C2=N1)c1ccc(OC(F)(F)F)cc1,inactive,inactive
ClCc1ccccn1,inactive,inactive
S=C=S,inactive,inactive
Cc1c([N+](=O)[O-])c(C)c([N+](=O)[O-])c(C(C)(C)C)c1[N+](=O)[O-],inactive,inactive
C=CC(=O)OCCO,inactive,inactive
CC[C@H](O)C(C[C@H](C)N(C)C)(c1ccccc1)c1ccccc1,inactive,inactive
CCCCS(=O)(=O)Cl,inactive,inactive
C=CC=O,inactive,inactive
